These results are taken from PubChem BioAssay (NCATS).

Results filed as inconclusive are left out. Where a call stands in place of a potency, no number is given. Values without a mark were called inactive. The source made the active and inactive calls. Calls follow the shape of the dose curve; as a rule, active = well fitted cell-killing curve with a large enough effect; inconclusive = small, poorly fitted or top-dose-only effect, or effect the other way; inactive = flat fitted curve, though single readings scatter. Where a SMILES comes first, the peptide text is derived from it.

The assay relates to JEG-3. Kind of assay: Primary qHTS to identify gynecologic anti-cancer compounds using libraries of approved drugs and bioactive compounds (AID 1345084). Also: nearly all actives have a fitted effect of over 55% in size. The conditions noted are these: Gynecologic cancer cell panel viability, ATPlite luminescence, 48 h; series mostly up to 57.5 µM. An outline of the steps: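 48 h compound exposure at 37 C, 5% CO2; five-point qHTS. ATPlite luminescence readout of cell ATP.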
(In qHTS, concentration-response curves come from the screen itself.)
Take `CC(=O)OC[C@]12[C@H](OC(C)=O)[C@H](OC(=O)c3ccccc3)[C@@H]3[C@@H](OC(C)=O)[C@]1(OC3(C)C)[C@H](C)C[C@H](OC(=O)c1ccccc1)[C@@H]2OC(=O)c1ccccc1`: the Potency entry was “inactive”.
On to `C[C@]1(C2CCCC2)Cc2cc(OCC(=O)O)c(Cl)c(Cl)c2C1=O`, for which the Potency result was “inactive”.
For the molecule `CC(NC(=O)c1ccccc1N)C(=O)O` (centres undefined), the Potency result is “inactive”.
On to `O=C(Nc1ccn(Cc2c(F)cccc2C(F)(F)F)n1)c1c(F)cccc1F`, for which the activity change, negative = cytotoxicity is 9.68% [at 11.6 µM].
As to `O=C(OC(C(F)(F)F)C(F)(F)F)N1CCN(Cc2cccc(Oc3ccccc3)c2)CC1`, the Potency entry was “inactive”.
On to `C[C@H]1CC[C@@]2(OC1)O[C@H]1CC3C4CC[C@H]5C[C@@H](O)CC[C@]5(C)C4CC(=O)[C@]3(C)[C@H]1[C@@H]2C` (some centres undefined), for which the Potency entry is “inactive”.
Still for that read-out and setting: the same measure for `Cc1oc(S(=O)(=O)N2CCCCC2)cc1NC(=O)Nc1ccccc1`: “inactive”; for `CCC(C)/C=C(C)/C=C/C1=CC2=C(Cl)C(=O)C(C)(OC(C)=O)C(=O)C2=CN1C(CC(=O)O)C(=O)O` (centres undefined): “inactive”; for `CC(C)[C@](O)(c1ccc2cc(OC(F)F)c(OC(F)F)cc2c1)c1cn[nH]n1`: “inactive”.
On the same count and under the same terms, as for `COc1cc(C(=O)OC[C@H]2O[C@@H](OC(C)(C)C(=O)O)[C@H](O)[C@@H](O)[C@@H]2O)cc(OC)c1O`, the entry is “inactive”; as for `COc1cc(C(C)=O)ccc1O[C@@H]1O[C@H](CO)[C@@H](O)[C@H](O)[C@H]1O`, “inactive”.
For `CC1(C)C(=O)CCC2(C)C1C(O)C=C1COC(=O)C12O` (centres undefined), the Potency result was “inactive”.
Same read-out and setting: as for `COc1cc(/C=C/c2ccccc2)c(C(=O)O)c(O)c1CC=C(C)C`, the entry is “inactive”; as for `CCC(C)C(C(=O)O)N1Cc2c(OCC=C(C)C)c(C)c(OC)c(C(=O)O)c2C1=O` (centres undefined), “inactive”.
With `COC(=O)C1=CO[C@@H](O[C@@H]2O[C@H](CO)[C@@H](O)[C@H](O)[C@H]2O)[C@@H]2[C@@H](CO)[C@@H](O)C(O)[C@H]12` (some centres undefined), the Potency result is “inactive”.
On the same count and under the same terms, the same measure for `CC(C)C[C@H](NC(=O)[C@@H]1O[C@H]1C(=O)O)C(=O)NCCCCN=C(N)N`: “inactive”; for `C[C@@H]1O[C@@H](OC[C@H]2O[C@@H](OCc3ccccc3)[C@H](O)[C@@H](O)[C@@H]2O)[C@H](O)[C@H](O)[C@H]1O`: “inactive”.
On the same count and under the same terms, the same measure for `CNC(=O)c1ccc2c(c1)CCO[C@H]2CCN1CCN(c2ccc(C(N)=O)cc2)CC1`: “inactive”; for `COC(=O)C1=COC(OC2OC(CO)C(O)C(O)C2O)C2C(COC(=O)/C=C/c3ccc(O)c(O)c3)C(O)C(O)C12` (centres undefined): “inactive”.
The same measure, in the same setting: as for `CC(C)C1NC(=O)CNC(=O)C2CCCN2C(=O)C(Cc2c[nH]c3ccccc23)NC(=O)CNC(=O)C(Cc2ccc(O)cc2)NC(=O)CNC1=O` (centres undefined) (cyclo(GVGYGWP); configuration not given here), the entry is “inactive”; as for `CC(C)c1ccc2c(c1)C(=O)CC1C(C)(C(=O)O)CCCC21C` (centres undefined), “inactive”.
For `C=C1CCC2(C(=O)OC3OC(CO)C(O)C(O)C3O)CCC3(C)C(=CCC4C5(C)CCC(OC6OC(CO)C(OC7OC(C)C(O)C(O)C7O)C(OC7OCC(O)C(O)C7O)C6O)C(C)(C)C5CCC43C)C2C1` (centres undefined), the activity change, negative = cytotoxicity was 12.2% [at 11.6 µM].
On to `C=C1CC2C(C)(CCC(=O)O)C(C(C)(C)O)CCC2(C)C2(C(=O)OC)C(=O)C(C)(O)C(=O)C12C` (centres undefined), for which the Potency result was “inactive”.
On to `COc1ccc(-n2c(SCC#N)nc3sc4c(c3c2=O)CCCC4)cc1`, for which the Potency result is “inactive”.
